# Source: PubChem (National Center for Advancing Translational Sciences (NCATS))
# Hits are enriched below; roughly 2.7% of the tested compounds scored in any of these assays.
# GLP-1R inv ag – inverse agonists of human GLP-1 receptor | HEK293 GLP-1R CRE-luciferase, luminescence, 24 h; GLP-1R form is constitutively active | actives 1.6% (n = 410,000) | P43220 | AID 624417 | Potency, µM (titrated, usually from 38.3 µM), without a hit: at the highest dose activity change, negative = inhibition, hits mostly inhibitors; also: % is scaled to controls: 0 for no effect and ±100 for the full control effect; nearly all actives have a fitted effect of over 55% in size
#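 Constitutively active GLP-1R drives a cAMP-responsive luciferase in stably transfected HEK293 cells; test compounds are added after overnight (12 h) attachment and left 24 hr, and signal loss in luminescence marks inhibition.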
# HEK293 tox – cytotoxicity in counter-screen for GLP-1R inverse agonists; actives 0.13% (n = 410,000); HEK293 cAMP-luciferase reporter cells, luminescence, 24 h; Potency, µM (titrated, usually from 38.3 µM), for inactives: at the top dose activity change, negative = inhibition, actives largely listed as inhibitors;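 also: loss of luciferase light is scored as toxicity; % is scaled to controls: 0 for no effect and ±100 for the full control effect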
#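 Here, cytotoxicity is scored as loss of luminescence. The MLSMR collection was tested on cells seeded in medium containing 10% Nu serum, with a 24 hr compound exposure preceded by 12 hours of culture.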
# TrxR1 substrate – is turned over as a substrate by rat TrxR1; actives 0.01% (n = 390,000); AID 588456; Potency, µM (series often up to 114 µM), for the others: top-dose activity change, negative = substrate turnover; purified TrxR1 substrate turnover, NADPH consumption readout; also: % is scaled to controls: 0 for no effect and ±100 for the full control effect; nearly all actives have a fitted effect of over 50% in size
#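 Rat TrxR1, dispensed at 90 nM, was prereduced with 400 uM NADPH (final) for 5 min at ~22 deg C, then incubated with compound 15 min before 400 uM selenite. A first-read NADPH fluorescence drop versus no-compound background flagged substrates.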
# rTrxR1 inhibitor – inhibitors of rat thioredoxin reductase 1 | actives 1% (n = 390,000) | recombinant rTrxR1, NADPH fluorescence consumption, selenite substrate | Potency, µM (top dose mostly 114 µM), inactives show at the highest dose activity change, negative = inhibition, usual class: inhibitors; also: % is scaled to controls: 0 for no effect and ±100 for the full control effect; nearly all actives have a fitted effect of over 65% in size
#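 Rat TrxR1 (90 nM in the dispensed reagent) was pre-reduced with 400 uM NADPH for 5 min at room temperature, then incubated with compound for 15 min. After 400 uM selenite was added, NADPH fluorescence (Ex 340/Em 450 nm) was followed for 8 min.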
# mIDH1 inhibitor – inhibitors of human mutant IDH1 R132H; O75874; IDH1-R132H enzyme, NADPH consumption, diaphorase/resazurin fluorescence; Potency, µM (highest dose often 76.6 µM), inactives show at the top dose activity change, negative = inhibition, actives largely listed as inhibitors; actives 0.093% (n = 390,000); AID 602179; also: % is scaled to controls: 0 for no effect and ±100 for the full control effect; nearly all actives have a fitted effect of over 65% in size
# Target sequence (O75874 whole entry R132H, stated change not applied): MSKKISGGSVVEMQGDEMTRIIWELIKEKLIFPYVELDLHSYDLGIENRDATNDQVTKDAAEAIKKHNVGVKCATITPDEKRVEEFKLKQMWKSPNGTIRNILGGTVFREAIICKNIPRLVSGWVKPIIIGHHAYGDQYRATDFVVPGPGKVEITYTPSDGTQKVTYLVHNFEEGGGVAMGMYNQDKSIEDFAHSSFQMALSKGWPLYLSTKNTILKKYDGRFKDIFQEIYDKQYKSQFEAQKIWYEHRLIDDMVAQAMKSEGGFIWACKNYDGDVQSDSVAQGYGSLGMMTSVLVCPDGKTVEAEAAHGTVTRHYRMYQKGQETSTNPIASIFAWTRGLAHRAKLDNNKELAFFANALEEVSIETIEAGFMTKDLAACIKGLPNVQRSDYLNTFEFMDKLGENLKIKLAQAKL
#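 IDH1-R132H (0.5 ug/mL) preincubated 30 min with compound, then NADPH (0.016 mM) and alpha-KG (2 mM) added; 80 min at RT, pH 7.5. Remaining NADPH coupled via diaphorase/resazurin to fluorescence (540/590 nm); concentration-response curves normalized to no-enzyme control.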
# GLP-1R agonist – activates the human GLP-1 receptor; HEK293 GLP-1R CRE-luciferase, luminescence, 4-6 h; cells express a hypersensitive GLP-1R form; Potency, µM (titrated, usually from 45.6 µM), for inactives: at the top dose activation, most hits filed as activators; actives 0.007% (n = 380,000); AID 624172; also: % of control where 0% means no effect
# Numbers without * were called inactive; ? = inconclusive; . = not tested or not shown; [ ] = remark or other dose. Calls follow the shape of the dose curve; as a rule, active = well fitted curve in the direction sought with a large enough effect; inconclusive = small, poorly fitted or top-dose-only effect, or another doubt; inactive = no such curve, though single readings can be large; an effect the other way counts as inactive or inconclusive. Potency is read from the fitted curve at half-maximal effect.
SMILES,GLP-1R inv ag,HEK293 tox,TrxR1 substrate,rTrxR1 inhibitor,mIDH1 inhibitor,GLP-1R agonist
COCC1CCN(Cc2c(C(=O)N3CCc4ccccc4C3)nc3ccc(Cl)cn23)C1 (configuration not stated),-15%,11%,5%,16µM*,2%,1%
Cn1ccc(=S)c2ccccc21,8%,-2%,-4%,22µM*,16%,4%
Clc1ccc2c(NCc3ccco3)ncnc2c1,11%,-3%,-5%,-2%[57.1 µM],4%,25%
Cc1ccc(NC(=O)c2cc(S(=O)(=O)NC3CCCCCC3)ccc2F)cc1F,?,-15%,-8%[57.1 µM],12%[57.1 µM],37%,.
CCOC(=O)c1ccc(NC(=O)CSc2ncc(S(=O)(=O)c3ccc(C)c(Cl)c3)c(=O)[nH]2)cc1,-1%,5%,-20%[57.1 µM],-26%[57.1 µM],-29%,-5%
COC(=O)c1[nH]c(C)c(/C(O)=C2\C(=O)C(=O)N(CCCN3CCOCC3)C2c2ccccn2)c1C (configuration not stated),12%,-13%,-7%,25µM*,-2%,-4%
O=C(C1=C(O)C(=O)N(CCN2CCOCC2)C1c1ccc(F)cc1)c1cccs1 (configuration not stated),10%,2%,-8%,-9%,4%,-5%
Cc1ccc(/C=C/C(=O)NCc2ccc(S(N)(=O)=O)cc2)o1,5%,15%,16%[57.1 µM],16µM*,3%,4%
COc1ccc(-c2noc(CCC(=O)NCC3CCN(Cc4cccc(C)c4)CC3)n2)cc1,11µM*,-29%,7%[57.1 µM],12%[57.1 µM],2%,3%
CN1CCc2c(sc3c2C(=O)NC(c2ccco2)N3)C1 (configuration not stated),0%,67%,45%[57.1 µM],-35%[57.1 µM],-3%,-7%
Cc1ccc(-n2ncc(C(=O)N3CCN(C(=O)c4ccco4)CC3)c2C2CCN(C(=O)OC(C)(C)C)CC2)cc1C,-1%,0%,-8%,28µM*,-1%,-2%
COc1cc(/C=C/CNC[C@H]2O[C@@H](n3cnc4c(N)ncnc43)[C@H](O)[C@@H]2O)ccc1O,6%,5%,.,.,.,5%
Cc1cc(-c2nnc(-c3ccccc3)c(-c3ccccc3)n2)c(C)o1,-9%,2%,-1%,32µM*,0%,-4%
CNC(=S)NN=C(C)CCCC(C)=NNC(=S)NC,?,1.8µM*,6%[57.1 µM],-21%[11.4 µM],1%,-4%
O=C(COc1ccccc1C(=O)Nc1ccccc1)Nc1ccc(-c2ccccc2)cc1,.,.,9%,20%,.,.
C=C1CCN(C(CC(C)C)C(=O)Nc2ccc(OC)cc2)S(=O)(=O)c2ccccc21 (configuration not stated),.,.,-8%,12%,.,.
O=C(COCc1cc(-c2cccs2)on1)NCc1cccc(Cl)c1,-7%,-5%,-4%,-21%,6%,.
O=C(NCCCCCCNC(=O)OCc1ccccc1)OCc1ccccc1,17%,0%,13%[57.1 µM],21%[11.4 µM],0%,-1%
COc1ccc(C2c3sc(=O)[nH]c3SC3C4CCC(C4)C23)cc1 (configuration not stated),-12%,-7%,-9%,-22%,10%,-2%
COc1ccc(N2C(=O)c3ccccc3NC2c2ccc(OC)c(CSc3ccccn3)c2)cc1 (configuration not stated),0%,1%,143%,92%,-11%,11%
CCn1cc2nc(SCc3ccc(C)cc3)n(CCc3ccccc3)c(=O)c2n1,?,-5%,-11%[57.1 µM],-9%[57.1 µM],12%,.
Cc1cccc(Nc2nc(N3CCOCC3)nc(N3CCOCC3)n2)c1,5.6µM*,41%,5%,18%,7%,4%
CCN(Cc1ccccc1)c1ccccc1,3%,-5%,8%,22%,27%,18%
CCOc1cc(CNCCSc2nnnn2C)ccc1OCc1ccc(Cl)cc1Cl,?,-18%,8%[11.4 µM],11%,-1%,-7%
CCCc1nc2ccccc2c(=O)n1/N=C/c1ccccc1O,4.5µM*,-4%,-2%,5%,5%,8%
Cc1cccc(NC(=O)CSc2ccc(-c3ccccn3)nn2)c1C,8%,-6%,7%[57.1 µM],21%[57.1 µM],2%,0%
